From PubChem BioAssay AID1159580 (chemical genetic matrix, 2015)
Hit rate of the full screen: of about 5,500 compounds, about 2,000 (36%) were called active. Roughly 18% stayed inconclusive and do not appear here. Cut-off read from the data, not from the text of the source: active = normalized growth mostly below about 0.91 (no sharp cut-off); inconclusive = no clear call, values can overlap the other calls; inactive = mostly above about 0.92. This is one part of the list.

Assay: chemical genetic growth profiling, strain panel (AID 1159580);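 note: tested at 20 µM; growth read once vehicle control cultures reached saturation at 30 °C; 1 = growth at the plate median or of vehicle wells; lower values mean less growth of the strain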
Details: S. cerevisiae deletion strains, growth OD

Measured: normalized growth

CC(C)(CO)Cc1cc(C(C)(C)C)c(O)c(C(C)(C)C)c1
inactive: locus YAL013W, strain DEP1, stronger effect = lower value 0.972 | locus YAL040C, strain CLN3, stronger effect = lower value 0.927 | locus YCL061C, strain MRC1 (second series), stronger effect = lower value 0.975 | locus YDR363W, strain ESC2, stronger effect = lower value 1.02 | locus YER002W, strain NOP16, stronger effect = lower value 0.968 | locus YGR078C, strain PAC10, stronger effect = lower value 0.978 | locus YGR229C, strain SMI1, stronger effect = lower value 0.898 | locus YNL175C, strain NOP13, stronger effect = lower value 0.954 | locus YNL197C, strain WHI3, stronger effect = lower value 0.959 | locus YNL224C, strain SQS1, stronger effect = lower value 0.962 | locus YNL322C, strain KRE1, stronger effect = lower value 0.975 | locus YOR083W, strain WHI5 (second series), stronger effect = lower value 0.951
